# From PubChem BioAssay
# AMA1 RON2 block: qHTS for Inhibitors of AMA1-RON; Towards Development of Antimalarial Drug Lead: Primary Screen; AID 720542, 2013; 360,000 tested, 0.2% active; AlphaScreen AMA1-biotinylated RON2 peptide binding; Plasmodium falciparum AMA1 (3D7) - RON2 peptide interaction; Potency, µM (series often up to 58.2 µM), actives largely listed as inhibitors; also: nearly all actives have a fitted effect of over 45% in size
#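 AMA1 (3D7) with his tag at 25 nM final met compounds first, then biotinylated RON2 peptide at 25 nM; detection used donor plus acceptor beads, 10 µg/mL apiece, read by AlphaScreen after 30 min at room temperature.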
# Pf growth 48h: Primary qHTS for delayed death inhibitors of the malarial parasite plastid, 48 hour incubation; P. falciparum luciferase growth in erythrocytes, 48 h; Potency, µM (doses to about 28.7 µM), actives largely listed as inhibitors; 310,000 tested, 5.9% active; AID 504832, 2011
#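 Growth was read as firefly luciferase luminescence after a 48 h, 37 C, 5% CO2 exposure of compounds to reporter-bearing P. falciparum cultures (0.1% parasitemia, 2% hematocrit final) in Albumax-supplemented RPMI 1640.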
# Pf growth 96h: Primary qHTS for delayed death inhibitors of the malarial parasite plastid, 96 hour incubation | P. falciparum luciferase reporter growth, 96 h | Potency, µM (titrated, usually from 28.7 µM), most hits filed as inhibitors | 320,000 tested, 6.9% active | AID 504834, 2011
#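 Delayed-death screen, second-generation endpoint: infected erythrocytes, 2% hematocrit, 0.05% parasitemia final; 96 hours at 37 C, 5% CO2; luciferase detection reagent; luminescence decrease equals reduced growth.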
# NS1 function inh: qHTS Assay for Inhibitors of Influenza NS1 Protein Function | Potency, µM (doses to about 46.1 µM) | 270,000 tested, 0.4% active; calls by dose curve; also: actives are rising curves; nearly all actives have a fitted effect of over 50% in size
#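 In this qHTS, NS1 from influenza A is expressed in budding yeast, where it slows growth. Cells are switched from glucose to 2% galactose medium (pH 6.0, -URA), treated with compound, and growth recovery is read at OD600.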
# Sm TGR block: qHTS Assay for the Inhibitors of Schistosoma Mansoni Peroxiredoxins | 360,000 tested, 3% active | Schistosoma mansoni thioredoxin glutathione reductase (TGR), Q962Y6 | purified TGR, DTNB reduction, TNB absorbance 405 nm | Potency, µM (series often up to 114 µM), actives largely listed as inhibitors | AID 485364, 2010; also: nearly all actives have a fitted effect of over 60% in size
#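 TGR 20 nM + NADPH 100 uM (dispensed conc.), cpd preinc 15 min RT; start with NADPH (500 uM addition) then DTNB (15 mM addition). Kinetic TNB absorbance, 405 nm filter. Four-parameter Hill fit across titration.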
# Numbers stand for hits; 0 = inactive; ? = inconclusive; - = no result shown; [ ] = remark or other dose. Rows were chosen to be rich in hits. Some 11% of all compounds tested hit in one or more screens of this group. Unless noted, calls follow the shape of the dose curve; as a rule, active = well fitted curve in the direction sought with a large enough effect; inconclusive = small, poorly fitted or top-dose-only effect, or another doubt; inactive = no such curve, though single readings can be large; an effect the other way counts as inactive or inconclusive.
SMILES,AMA1 RON2 block,Pf growth 48h,Pf growth 96h,NS1 function inh,Sm TGR block
Clc1ccc(-c2c[n+](Cc3cccc(Cl)c3)c3n2CCC3)cc1,0[2.32 µM],1.85µM,0.262µM,0,0
CCn1c(SCC(=O)NCc2ccco2)nnc1-c1cccs1,0,0,-,0,10µM
Fc1ccc(C(c2nnnn2C2CCCC2)N2CCN(Cc3ccccc3)CC2)cc1 (stereo not given),0,9.3µM,-,0,?
COc1cccc(-c2cc(C(=O)Nc3c(C)nn(Cc4ccccc4C)c3C)no2)c1,0,5.22µM,0,0,0
COc1ccc(C(=O)N2CCN(S(=O)(=O)c3ccc(C)cc3C)CC2)cc1OC,0,0,0,0,0
COc1ccc(S(=O)(=O)NCc2ccccn2)cc1NC(=O)c1ccccc1C,0,0,0,-,0
COc1ccc(OCC(=O)c2c(O)c3ccccc3oc2=O)cc1,0,0,0[5.75 µM],0,31.6µM
Cc1nn(-c2ccccc2)nc1C(=O)Nc1cccc(C(=O)NC2CC2)c1,0,-,-,-,-
Cc1cc(NC(=O)C2(C)CCN2C(C)C)c2ccccc2n1 (stereo not given),0,-,-,-,-
COc1cccc(-c2nc(CS(=O)(=O)CC(=O)NC3CCC(C)CC3)c(C)o2)c1 (stereo not given),0,0,?,0,0
CCCCCc1cc(=O)oc2c(C(CCN3CCCC3)c3cc(OC)c(OC)c(OC)c3)c(OC)cc(OC)c12 (stereo not given),0,2.6µM,3.3µM,0,0
O=C(N/N=C/C=C/c1ccccc1[N+](=O)[O-])c1ccncc1,0,0,0,0,0
Nc1nonc1-n1nnc(C(=O)N/N=C/c2ccccc2Cl)c1-c1ccc2c(c1)OCO2,0,2.9µM,0.66µM,0,0
Cc1ccc(NC(=O)C(c2ccccc2)N2CCN(CC(=O)NC3CC3)CC2)cc1 (stereo not given),0[11.6 µM],13.1µM,?,-,0
O=C1c2ccccc2-c2c1cccc2C(=O)N1CCN(C(=O)c2ccco2)CC1,0,0,0,0,20µM
CC(CCc1ccccc1)NC(=O)CN1CCN(c2ccc(O)cc2)CC1 (stereo not given),0,?,?,-,?
Cc1ccccc1NC(=S)N(Cc1ccccc1)Cc1cccnc1,0,?,0,0,0
CN(C(=O)CCN1C(=O)S/C(=C\c2ccccc2)C1=O)C1CCS(=O)(=O)C1 (stereo not given),0,?,?,0,0
CC(C)(C)N1C(=O)Cc2c1nc(N)c1c(N)nc(N3CCCCC3CO)c(C#N)c21 (stereo not given),0,?,5.9µM,?,?
Cn1c(=O)c2c(nc(CN3CCN(c4ccccc4F)CC3)n2Cc2ccccc2F)n(C)c1=O,-,-,-,-,0
O=C(Nc1nc(-c2ccccn2)cs1)c1ccc(-c2ccccc2F)o1,0,?,?,-,25µM
COCCNC(=O)CCn1nc(-c2ccc(C)cc2)ccc1=O,0,0[0.00184 µM],0,0,0
CC1=C(C(=O)Nc2ccccc2)C(c2cccc(Cl)c2)n2nc(SCC(=O)c3ccc(C)cc3)nc2N1 (stereo not given),-,-,-,-,0
CCOc1ccc(NC(=O)CSc2nncc(=O)n2N)cc1,0,?,?,0,0
CCOC(=O)c1c[nH]c2ccc3ccccc3c2c1=O,0,?,4.7µM,0,0
SMILES,AMA1 RON2 block,Pf growth 48h,Pf growth 96h,NS1 function inh,Sm TGR block
Nc1ccc(Oc2ccccc2-c2ccccc2)cc1,22µM,-,-,-,-
CN(C(=O)c1ccc(NC(=O)Cc2cccc(NC(=O)C3CCN(C(=O)CCc4ccccc4)CC3)c2)cc1)C1CCCC1,0,9.3µM,1.9µM,-,0
COc1ccc(CNC(=S)Nc2cc(C)cc(C)c2)cc1,0,?,?,0,0
O=c1c2c(nc3n1CCCCC3)-c1ccccc1CC21CCCCC1,0,0,8.3µM,0,0
C/C(CCN1CCc2nc(-c3ccccc3)c(-c3ccccc3)cc2C1)=N\OC[C@@H](C)[C@H](OCc1ccccc1)C(C)C,0,?,9.3µM,0,0
O=c1c(S(=O)(=O)c2ccccc2)cn(Cc2ccc(F)cc2)c2cc(N3CCOCC3)c(F)cc12,-,-,-,-,0
COc1ccc(-n2cc(-c3ccccc3)c3c(NN4CCOCC4)ncnc32)cc1,0,0,0,-,0
O=C(Cc1ccc(-n2c(=S)[nH]c3ccccc3c2=O)cc1)N1CCN(c2ccccc2)CC1,0,-,0,0,0
CC(C(=O)N1CCc2ccccc21)N1CCN(Cc2ccc(Cl)cc2)CC1 (stereo not given),0,0,0,0,0
Cn1c(=O)c2c(nc(CN3CCc4ccccc4C3)n2Cc2cccc(Cl)c2)n(C)c1=O,0,3.29µM,1.85µM,0,0
